Results as given in PubChem BioAssay (NCATS).
Values joined by “and” are separate entries in the source; they are usually repeats but may differ in a detail not shown here. Equal entries are not always repeated. Records with an inconclusive call do not appear. Unmarked numbers belong to inactive results. Calls come from the whole dose curve.

Target: Bile acid receptor (Homo sapiens) (UniProt Q96RI1)
Test: qHTS assay for small molecule agonists of farnesoid X receptor signaling (AID 588527);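 note: series mostly up to about 77 µM; 0% = vehicle basal and 100% = reference agonist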
Settings: HEK293T FXR-UAS-bla, beta-lactamase ratio, 16 h; hits give high values
Excerpt: NIH Chemical Genomics Center [NCGC] U.S. Environmental Protection Agency [EPA] National Institutes of Environmental Health Sciences [NIEHS] National Toxicology Program [NTP] NCGC Assay Overview The farnesoid-X-receptor (FXR), a nuclear hormone receptor is highly expressed in liver, intestine, kidney and adrenal cortex. Natural ligands of FXR are the bile acids (Cholic acid, Chenodeoxy cholic acid etc). It is an important regulator of diverse metabolic pathways, including the bile acid homeostasis, lipid and glucose metabolisms. FXR regulates the expression of target genes by binding either as a monomer or as a heterodimer with RXR (retinoid X receptor). As FXR regulates a large number of target genes involved in bile acid, lipoprotein and glucose metabolisms, it is a potential pharmacological target for bile acid and lipid disorders. Thus screening environmental chemicals on FXR signaling can be used for the studies focused on metabolic syndrome, hepatic and intestinal toxicity etc.
NCGC Assay Protocol Summary Using a beta-lactamase reporter-gene under control of Farnesoid X receptor (FXR) response element, a cell-based assay [GeneBLAzer FXR-UAS-bla assay developed by Invitrogen] was used to measure FXR ligands signaling. GeneBLAzer FXR-UAS-bla HEK293T cells were used with assay medium containing 10% dialyzed FBS. The assay was performed in clear bottom black Greiner 1536-well plates. Chenodeoxycholic acid and Guggulsterone were used in the screen as agonist and antagonist positive controls respectively. Library compounds were measured for their ability to stimulate the reporter gene activity. Compounds were screened in a titration series in 1536-well format. […] Data was normalized relative to Chenodeoxycholic acid control (100 uM, 100%), and DMSO only wells (basal, 0%). Concentration-response titration points for each compound were fitted to the Hill equation yielding concentrations of half-maximal stimulation (EC50) and maximal response (efficacy) values. qHTS protocol for FXR beta-lactamase assay in agonist mode [Step] [Parameter] [Value] [Description] 1. Reagent; 6 uL; 5000 cells/well 2. Incubation; 37 C for 5-7 hrs 3. Compounds; 23 nL; 0.59 nM to 92 uM 4. Controls (Chenodeoxycholic acid); 23 nL, - One column with dose response, start 200 uM, 1:2 dilutions in duplicates - Final concentrations of 100 uM and 60 uM in two columns 5. Incubation; 37 C for 16 hrs 6. Detection reagent; 1 uL of CCF4-dye 7. Incubation; RT for 2 hrs 8. Detection; Fluorescence; Envision plate reader

Bile acid receptor (Homo sapiens), sequence (Q96RI1 whole entry, looked up): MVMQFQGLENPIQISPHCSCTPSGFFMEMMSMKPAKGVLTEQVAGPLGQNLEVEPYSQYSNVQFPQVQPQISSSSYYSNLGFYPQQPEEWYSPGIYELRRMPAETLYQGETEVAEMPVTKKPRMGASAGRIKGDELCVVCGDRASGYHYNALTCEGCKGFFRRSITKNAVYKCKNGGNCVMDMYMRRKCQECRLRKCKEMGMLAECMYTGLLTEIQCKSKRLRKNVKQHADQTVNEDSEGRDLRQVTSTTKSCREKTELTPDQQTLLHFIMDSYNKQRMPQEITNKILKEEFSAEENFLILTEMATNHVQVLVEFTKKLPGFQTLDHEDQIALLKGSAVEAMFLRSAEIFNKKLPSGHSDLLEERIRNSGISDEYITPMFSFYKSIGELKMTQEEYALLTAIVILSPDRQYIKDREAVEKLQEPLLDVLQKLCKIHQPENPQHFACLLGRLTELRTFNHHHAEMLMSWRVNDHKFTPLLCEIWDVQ

Row | SMILES | activation
1 | CCOP(=S)(OCC)Oc1nc(Cl)c(Cl)cc1Cl | -1.55% [middle of 4 runs]
2 | NC1CCC(CC2CCC(N)CC2)CC1 (stereo not given) | -0.153% and 0.847%
3 | OCCOCCO | -2.87%
4 | NNC(N)=S | -2.79%
5 | N#CC(Cl)(Cl)Cl | -1.65%
6 | O=S(=O)(O)F | 0.0183%
7 | C=CCOCC1CO1 (stereo not given) | -2.32%
8 | N#CCCCCC#N | -2.39%
9 | CC(=O)NNc1ccccc1 | -3.51%
10 | CCCCOCC1CO1 (stereo not given) | -3.01%
11 | CC(C)[C@]12CC(=O)[C@H](C)[C@H]1C2 | -2.27% and 5.04%
12 | O=c1ccc(=O)[nH][nH]1 | -0.172% and -2.47%
13 | Brc1ccc(Oc2ccc(Br)cc2Br)c(Br)c1 | -1.06%
14 | Cc1ccc(N)c(C)c1 | 3.12%
15 | C=C(C)CCl | -1.8%
16 | CNC(=O)O/N=C/C(C)(C)S(C)=O (stereo not given) | -0.355% and 3.36%
17 | ClC(Cl)C(Cl)Cl | -2.53%
18 | O=C(O)C(Cl)Br (stereo not given) | -0.167%
19 | FC(Cl)(Cl)Cl | -3.19%
20 | O=C(O)c1cc(Cl)ccc1Cl | -1.21%

Row | SMILES | activation
21 | O=C(Cc1ccccc1)OCc1ccccc1 | -3.22%
22 | ClCCCCl | 1.98%
23 | Cc1cccc(C)c1N | -1.75%
24 | Nc1cc(Cl)cc(Cl)c1 | -0.351%
25 | O=C(O)c1cccc(Cl)c1 | 2.01%
26 | Brc1cccc(-c2ccccc2)c1 | -2.22%
27 | CCC/C=N/O | 0.311%
28 | N#CC(Br)Br | -0.424%
29 | Nc1c(Cl)cc([N+](=O)[O-])cc1Cl | -3.3% and 0.0652%
30 | CC(C)Br | -0.0522%
31 | O=[N+]([O-])c1ccccc1CCl | -1.64%
32 | Cc1cc(Cl)ccc1O | -2.04%
33 | BrC(Br)Br | -2.73%
34 | O=C(Cl)c1ccccc1F | 2.29%
35 | Cc1cc(C)cc(OP(=O)(Oc2cc(C)cc(C)c2)Oc2cc(C)cc(C)c2)c1 | 0.362%
36 | N#CCBr | -0.961%
37 | CCCN(CCC)c1c([N+](=O)[O-])cc(C(F)(F)F)cc1[N+](=O)[O-] | 1.13%
38 | CCCCOC(=O)c1ccccc1N | 0.511%
39 | Nc1cccc(Cl)c1 | -2.3%
40 | CN(C)N=O | -0.99%
